Key:
Assay in all cases: log2 ratio of Biotin-Ahx-Ub-VS probe labelling (fragment/DMSO); higher = less target engagement (more negative = stronger competition), active = hit call of the paper (q ≤ 0.05, log2 ratio ≤ -1)
Settings in all cases: compound concentration: 200 uM; treatment time: 3 h
USP19 = target: T1, USP19 (UniProt O94966)
T1 sequence (whole entry): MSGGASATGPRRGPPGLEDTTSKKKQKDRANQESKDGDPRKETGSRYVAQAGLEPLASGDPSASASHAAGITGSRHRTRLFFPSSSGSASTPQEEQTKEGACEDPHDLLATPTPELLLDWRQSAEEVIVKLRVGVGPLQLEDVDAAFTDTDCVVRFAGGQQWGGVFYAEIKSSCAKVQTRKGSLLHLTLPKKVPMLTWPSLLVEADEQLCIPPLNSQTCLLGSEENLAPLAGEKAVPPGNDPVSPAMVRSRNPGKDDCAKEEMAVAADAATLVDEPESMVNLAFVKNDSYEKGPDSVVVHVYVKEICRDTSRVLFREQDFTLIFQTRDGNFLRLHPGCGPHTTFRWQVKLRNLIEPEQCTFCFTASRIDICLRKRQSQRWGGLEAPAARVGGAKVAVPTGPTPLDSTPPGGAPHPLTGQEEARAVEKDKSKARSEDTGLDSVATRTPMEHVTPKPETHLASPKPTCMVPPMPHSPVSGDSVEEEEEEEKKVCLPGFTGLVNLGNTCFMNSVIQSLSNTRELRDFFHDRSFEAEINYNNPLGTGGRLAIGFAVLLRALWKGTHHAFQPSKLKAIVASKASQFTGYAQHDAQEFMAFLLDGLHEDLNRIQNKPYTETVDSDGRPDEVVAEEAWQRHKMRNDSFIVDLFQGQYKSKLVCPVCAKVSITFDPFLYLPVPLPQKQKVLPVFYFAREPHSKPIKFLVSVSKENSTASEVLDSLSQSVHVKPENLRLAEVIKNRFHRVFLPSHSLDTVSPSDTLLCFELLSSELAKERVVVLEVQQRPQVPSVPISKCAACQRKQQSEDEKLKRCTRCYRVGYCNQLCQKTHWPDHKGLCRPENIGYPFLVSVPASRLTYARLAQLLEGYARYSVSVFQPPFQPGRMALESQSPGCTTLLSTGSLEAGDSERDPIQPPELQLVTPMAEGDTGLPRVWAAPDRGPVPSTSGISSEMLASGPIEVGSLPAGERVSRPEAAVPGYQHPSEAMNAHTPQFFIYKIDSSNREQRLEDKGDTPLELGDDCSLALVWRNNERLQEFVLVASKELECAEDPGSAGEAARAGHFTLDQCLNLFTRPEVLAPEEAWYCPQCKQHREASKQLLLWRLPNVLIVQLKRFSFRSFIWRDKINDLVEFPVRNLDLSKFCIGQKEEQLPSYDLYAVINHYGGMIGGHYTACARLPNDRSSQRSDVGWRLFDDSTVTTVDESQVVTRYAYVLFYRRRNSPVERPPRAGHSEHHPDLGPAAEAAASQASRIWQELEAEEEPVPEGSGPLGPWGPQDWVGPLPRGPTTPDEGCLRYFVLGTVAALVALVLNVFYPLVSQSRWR
In short: (§1)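 Labelled DUBs from HEK293T lysate were NeutrAvidin-enriched, digested with LysC and trypsin, and run by diaPASEF LC-MS/MS. Before that, each 495 µg sample in Tris/CHAPS/IGEPAL buffer with protease inhibitors was treated in triplicate with fragment at 200 µM or vehicle for 3 h, then with Biotin-Ahx-Ub-VS at 0.5 µM final for 1 h. Values are average log2 ratios of fragment over vehicle by unpaired t-test, based on global-median-normalised Spectronaut label-free quantities from proteins with ≥2 unique peptides.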

USP24 = USP24 (UniProt Q9UPU5)
Sequence of USP24 (Q9UPU5 whole entry): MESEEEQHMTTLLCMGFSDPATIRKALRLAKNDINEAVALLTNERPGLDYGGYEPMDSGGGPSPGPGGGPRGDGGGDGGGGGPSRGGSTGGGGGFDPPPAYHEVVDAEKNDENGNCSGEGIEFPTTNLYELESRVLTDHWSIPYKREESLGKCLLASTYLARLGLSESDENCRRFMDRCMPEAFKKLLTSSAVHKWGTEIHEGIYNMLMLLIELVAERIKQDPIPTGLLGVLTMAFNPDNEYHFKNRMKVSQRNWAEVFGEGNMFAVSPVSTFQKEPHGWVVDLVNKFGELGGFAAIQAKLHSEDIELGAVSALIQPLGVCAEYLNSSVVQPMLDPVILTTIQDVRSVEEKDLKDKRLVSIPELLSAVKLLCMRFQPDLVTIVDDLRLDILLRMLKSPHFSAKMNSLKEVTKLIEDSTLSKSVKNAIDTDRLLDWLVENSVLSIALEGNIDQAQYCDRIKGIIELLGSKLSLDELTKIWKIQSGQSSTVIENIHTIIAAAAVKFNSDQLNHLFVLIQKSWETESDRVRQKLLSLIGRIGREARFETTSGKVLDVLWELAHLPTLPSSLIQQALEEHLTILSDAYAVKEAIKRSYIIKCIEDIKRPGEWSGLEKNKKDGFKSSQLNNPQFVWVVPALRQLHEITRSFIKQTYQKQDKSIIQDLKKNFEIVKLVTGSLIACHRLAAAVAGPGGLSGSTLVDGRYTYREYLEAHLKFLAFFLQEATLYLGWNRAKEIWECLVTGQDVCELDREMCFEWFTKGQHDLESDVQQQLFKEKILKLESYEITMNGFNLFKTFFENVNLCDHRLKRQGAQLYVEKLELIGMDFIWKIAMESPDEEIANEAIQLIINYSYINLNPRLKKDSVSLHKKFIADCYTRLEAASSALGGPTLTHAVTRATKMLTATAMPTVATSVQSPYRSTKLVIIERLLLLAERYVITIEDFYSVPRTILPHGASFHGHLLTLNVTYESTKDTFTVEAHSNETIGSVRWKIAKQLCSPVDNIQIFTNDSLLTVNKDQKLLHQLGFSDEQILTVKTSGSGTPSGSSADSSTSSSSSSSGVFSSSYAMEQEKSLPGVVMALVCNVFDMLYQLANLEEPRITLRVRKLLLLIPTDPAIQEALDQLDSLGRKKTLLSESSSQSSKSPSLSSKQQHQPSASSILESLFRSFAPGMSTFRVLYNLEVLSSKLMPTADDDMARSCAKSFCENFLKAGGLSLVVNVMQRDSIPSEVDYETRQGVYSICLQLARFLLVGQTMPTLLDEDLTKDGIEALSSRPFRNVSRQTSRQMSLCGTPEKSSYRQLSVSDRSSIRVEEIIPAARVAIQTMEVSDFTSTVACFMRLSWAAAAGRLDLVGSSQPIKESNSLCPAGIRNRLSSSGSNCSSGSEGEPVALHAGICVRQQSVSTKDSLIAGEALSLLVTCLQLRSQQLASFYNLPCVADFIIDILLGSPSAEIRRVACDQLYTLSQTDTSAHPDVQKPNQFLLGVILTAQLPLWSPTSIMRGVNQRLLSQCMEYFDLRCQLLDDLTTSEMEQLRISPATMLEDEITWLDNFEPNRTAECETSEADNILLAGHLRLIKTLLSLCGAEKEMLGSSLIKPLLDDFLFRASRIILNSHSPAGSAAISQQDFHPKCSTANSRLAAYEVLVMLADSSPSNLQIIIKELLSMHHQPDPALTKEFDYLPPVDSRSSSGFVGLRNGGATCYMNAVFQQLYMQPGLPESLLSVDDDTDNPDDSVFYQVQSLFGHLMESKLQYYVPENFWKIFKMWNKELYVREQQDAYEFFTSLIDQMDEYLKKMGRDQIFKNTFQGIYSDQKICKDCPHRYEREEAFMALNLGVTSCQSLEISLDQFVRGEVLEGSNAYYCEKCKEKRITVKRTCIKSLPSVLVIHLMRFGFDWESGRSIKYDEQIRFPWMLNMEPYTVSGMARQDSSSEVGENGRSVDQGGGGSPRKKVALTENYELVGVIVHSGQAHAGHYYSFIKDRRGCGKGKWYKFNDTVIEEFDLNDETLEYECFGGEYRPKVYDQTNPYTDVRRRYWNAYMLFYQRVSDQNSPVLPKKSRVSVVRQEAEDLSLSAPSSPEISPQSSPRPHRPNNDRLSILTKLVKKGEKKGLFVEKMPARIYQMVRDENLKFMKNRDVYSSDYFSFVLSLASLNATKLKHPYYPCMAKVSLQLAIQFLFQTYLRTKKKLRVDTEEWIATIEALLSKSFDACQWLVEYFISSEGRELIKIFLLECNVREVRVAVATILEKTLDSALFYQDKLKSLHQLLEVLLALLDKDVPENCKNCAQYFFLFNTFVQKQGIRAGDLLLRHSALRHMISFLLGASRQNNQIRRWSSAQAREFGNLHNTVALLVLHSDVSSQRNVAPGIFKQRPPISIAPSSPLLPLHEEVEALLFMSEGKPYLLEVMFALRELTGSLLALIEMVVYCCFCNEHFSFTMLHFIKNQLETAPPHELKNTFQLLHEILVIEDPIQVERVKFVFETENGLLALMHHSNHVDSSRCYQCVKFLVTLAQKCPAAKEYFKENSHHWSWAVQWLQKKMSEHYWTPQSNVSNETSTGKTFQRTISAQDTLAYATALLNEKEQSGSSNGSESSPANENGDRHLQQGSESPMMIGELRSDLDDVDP
In short: as §1

USP25 = target: T2, USP25 (UniProt Q9UHP3)
T2 sequence (whole entry): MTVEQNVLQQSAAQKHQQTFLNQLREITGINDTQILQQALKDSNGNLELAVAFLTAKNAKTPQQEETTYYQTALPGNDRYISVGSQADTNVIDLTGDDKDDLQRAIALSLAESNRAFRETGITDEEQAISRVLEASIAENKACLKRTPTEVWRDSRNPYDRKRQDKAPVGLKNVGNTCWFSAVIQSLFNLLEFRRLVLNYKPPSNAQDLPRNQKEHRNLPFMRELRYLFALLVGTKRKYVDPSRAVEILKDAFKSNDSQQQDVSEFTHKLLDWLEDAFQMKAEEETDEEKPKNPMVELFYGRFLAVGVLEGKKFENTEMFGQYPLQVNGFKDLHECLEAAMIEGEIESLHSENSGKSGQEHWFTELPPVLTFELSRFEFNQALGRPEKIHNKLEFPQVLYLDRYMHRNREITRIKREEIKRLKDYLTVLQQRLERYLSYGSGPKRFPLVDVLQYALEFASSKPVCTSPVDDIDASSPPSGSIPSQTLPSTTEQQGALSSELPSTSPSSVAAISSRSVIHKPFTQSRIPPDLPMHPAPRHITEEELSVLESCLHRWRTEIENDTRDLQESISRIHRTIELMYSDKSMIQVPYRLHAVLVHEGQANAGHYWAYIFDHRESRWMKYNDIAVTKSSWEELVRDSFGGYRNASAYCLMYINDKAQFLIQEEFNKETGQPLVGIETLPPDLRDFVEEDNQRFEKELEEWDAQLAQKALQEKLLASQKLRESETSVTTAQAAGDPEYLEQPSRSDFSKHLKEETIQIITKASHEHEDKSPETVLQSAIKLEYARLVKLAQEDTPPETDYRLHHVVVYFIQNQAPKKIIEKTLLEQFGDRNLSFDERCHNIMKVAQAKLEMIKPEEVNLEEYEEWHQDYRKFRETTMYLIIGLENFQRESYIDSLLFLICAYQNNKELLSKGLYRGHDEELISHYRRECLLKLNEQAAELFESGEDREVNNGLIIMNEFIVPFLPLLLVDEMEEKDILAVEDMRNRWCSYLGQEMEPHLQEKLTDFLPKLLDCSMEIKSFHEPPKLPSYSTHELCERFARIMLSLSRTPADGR
In short: as §1

USP28 = target: T3, USP28 (UniProt Q96RU2)
T3 sequence (whole entry): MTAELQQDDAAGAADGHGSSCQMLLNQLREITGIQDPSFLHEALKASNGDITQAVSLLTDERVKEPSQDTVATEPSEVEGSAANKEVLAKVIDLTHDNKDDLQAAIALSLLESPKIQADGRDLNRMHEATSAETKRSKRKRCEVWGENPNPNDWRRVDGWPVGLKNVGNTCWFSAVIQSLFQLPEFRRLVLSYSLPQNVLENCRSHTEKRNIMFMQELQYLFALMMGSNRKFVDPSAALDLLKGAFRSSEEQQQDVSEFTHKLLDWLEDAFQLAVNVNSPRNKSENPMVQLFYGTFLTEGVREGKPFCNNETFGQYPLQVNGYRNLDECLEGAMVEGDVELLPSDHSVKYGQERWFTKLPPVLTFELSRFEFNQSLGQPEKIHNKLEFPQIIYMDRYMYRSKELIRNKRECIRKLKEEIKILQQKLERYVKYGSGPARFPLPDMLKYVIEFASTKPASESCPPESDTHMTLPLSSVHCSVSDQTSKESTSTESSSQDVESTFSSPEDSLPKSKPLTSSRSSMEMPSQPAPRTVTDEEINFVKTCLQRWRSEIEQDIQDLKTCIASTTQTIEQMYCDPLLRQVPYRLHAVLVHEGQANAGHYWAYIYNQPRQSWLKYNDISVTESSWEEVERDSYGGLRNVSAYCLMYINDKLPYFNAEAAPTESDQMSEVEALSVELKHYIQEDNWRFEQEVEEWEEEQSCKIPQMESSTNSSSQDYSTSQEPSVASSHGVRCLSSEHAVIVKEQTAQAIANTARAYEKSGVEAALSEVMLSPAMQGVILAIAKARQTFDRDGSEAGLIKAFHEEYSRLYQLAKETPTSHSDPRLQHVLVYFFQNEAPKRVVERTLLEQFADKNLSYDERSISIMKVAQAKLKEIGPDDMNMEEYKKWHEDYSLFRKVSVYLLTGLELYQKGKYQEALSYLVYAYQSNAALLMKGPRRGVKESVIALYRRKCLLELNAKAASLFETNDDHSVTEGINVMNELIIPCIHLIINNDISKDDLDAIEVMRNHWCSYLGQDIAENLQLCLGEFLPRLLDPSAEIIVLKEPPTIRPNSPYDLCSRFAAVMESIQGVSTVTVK
In short: as §1

Measured: log2 ratio of Biotin-Ahx-Ub-VS probe labelling

O=C(CCl)N1CCCC2CCCCC21 (centres undefined)
inactive: USP19 -0.188 | USP24 -0.697 | USP25 -0.193 | USP28 -0.333

Source: the supplement of paper PMC11732987, “Enantioselective OTUD7B fragment discovery through chemoproteomics screening and high-throughput optimisation” (Communications Chemistry, 2025)
